Reference: PubChem BioAssay (NCI)
Several values for one entry are separate records, joined by “and”; a condition that tells them apart may be missing. Equal values may be shown once. The panel holds about 83,000 compounds, 20% with a hit somewhere; the sample as a whole holds those more often.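 Each cell line was grown in a 96-well plate and treated with one concentration of compound for 48 hours. Values below 10 were considered active.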 Activity calls are given as the source filed them.

Columns and labels:
Test in all cases: NCI-60 one-dose screen, 48 h (100 = growth as untreated, 0 = no growth, -100 = all killed)
[1] = test system: SK-MEL-2 melanoma; conditions: 10 µM unless noted
[2] = test system: EKVX NSCLC; conditions: 10 µM unless noted
[3] = test system: SN12C renal; conditions: 10 µM unless noted
[4] = test system: UO-31 renal; conditions: 10 µM unless noted
[5] = test system: TK-10 renal
[6] = test system: ACHN renal; conditions: 10 µM unless noted
[7] = test system: CAKI-1 renal; conditions: 10 µM unless noted
[8] = test system: A498 renal; conditions: 10 µM unless noted
[9] = test system: CCRF-CEM leukemia; conditions: 10 µM unless noted
[10] = test system: MOLT-4 leukemia; conditions: 10 µM unless noted

Row | Compound | growth [1] | growth [2] | growth [3] | growth [4] | growth ([5]; 10 µM unless noted) | growth [6] | growth [7] | growth [8] | growth [9] | growth ([5]; 10 µM) | growth ([5]; 100 µM) | growth [10]
1 | O=C(O)c1ccc2c3ccc(C(=O)O)c4c(C(=O)O)ccc(c5ccc(C(=O)O)c1c25)c43 | 91.3% (inactive) | 101% (inactive) | 101% (inactive) | 85.8% (inactive) | 117% (inactive) | 107% (inactive) | 80% (inactive) | 108% (inactive) | 111% (inactive) |  |  | 
2 | CCOC(=O)C(N)Cc1cc(I)c(O)c(I)c1 (stereo unspecified) | 108% (inactive) and 120% (inactive) | 101% (inactive) and 113% (inactive) | 103% (inactive) and 98.7% (inactive) | 81.6% (inactive) and 78.6% (inactive) | 120% (inactive) and 107% (inactive) | 106% (inactive) and 96% (inactive) | 91.6% (inactive) and 89.2% (inactive) | 103% (inactive) | 100% (inactive) and 103% (inactive) |  |  | 
3 | NCCSSC/C=C\CSSCCN | 113% (inactive) | 123% (inactive) | 98.6% (inactive) | 80% (inactive) | 107% (inactive) | 110% (inactive) | 101% (inactive) | 88.9% (inactive) |  |  |  | 
4 | COc1ccc2oc3cc(NCCN(C)C)ccc3c(=O)c2c1 | 108% (inactive) and 107% (inactive) | 85.9% (inactive) | 81.7% (inactive) and 64.2% (inactive) | 82.9% (inactive) and 67.4% (inactive) | 106% (inactive) and 98.9% (inactive) | 74.5% (inactive) and 58.9% (inactive) | 77.2% (inactive) and 63.5% (inactive) | 121% (inactive) and 85.7% (inactive) | 70.3% (inactive) |  |  | 
5 | O=COCCCc1ccccc1 | 101% (inactive) | 98.8% (inactive) | 105% (inactive) | 93.2% (inactive) | 92.8% (inactive) | 110% (inactive) | 106% (inactive) | 83.2% (inactive) | 108% (inactive) |  |  | 
6 | CC(=O)Oc1cc(C(C)C)c(OCCN(C)C)cc1C | 116% (inactive) and 119% (inactive) | 107% (inactive) | 96.7% (inactive) and 97.6% (inactive) | 94.2% (inactive) and 97.3% (inactive) | 112% (inactive) and 121% (inactive) | 99.4% (inactive) | 91.9% (inactive) and 95.3% (inactive) | 98.3% (inactive) and 97.4% (inactive) | 113% (inactive) and 99.6% (inactive) |  |  | 
7 | COc1cc2oc3cc(=O)cc4oc(-c5ccccc5)cc(c2c2c1CCC(c1ccccc1)O2)c43 (stereo unspecified) | 95.8% (inactive) | 88.4% (inactive) | 78.3% (inactive) | 57.9% (inactive) |  | 72.7% (inactive) | 57.4% (inactive) | 114% (inactive) | 88.3% (inactive) | 120% (inactive) | 59.8% (inactive) and 8.17% (active) | 72.5% (inactive)
8 | c1ccc2c[n+](Cc3ccc4ccccc4n3)ccc2c1 | 102% (inactive) | 82.5% (inactive) | 80% (inactive) | 82.4% (inactive) | 99.9% (inactive) | 99.8% (inactive) | 102% (inactive) | 79.4% (inactive) | 76.8% (inactive) |  |  | 
9 | N=c1sc2ccccc2n1CC(=O)O | 95.4% (inactive) | 104% (inactive) | 94.1% (inactive) | 86.4% (inactive) | 96.9% (inactive) | 105% (inactive) | 97.8% (inactive) | 102% (inactive) | 85.8% (inactive) |  |  | 
10 | O=C(c1ccncc1)c1c(Cc2ccccc2)ccc2ccccc12 | 69.7% (inactive) | 66.5% (inactive) | 90.6% (inactive) | 64.5% (inactive) | 107% (inactive) | 93.8% (inactive) | 73.8% (inactive) | 104% (inactive) | 103% (inactive) |  |  | 
11 | O=C(O)Cc1cc(=O)[nH]n(-c2ccccc2)c1=O | 116% (inactive) | 96% (inactive) | 97.9% (inactive) | 101% (inactive) | 102% (inactive) | 105% (inactive) | 83.5% (inactive) | 97.6% (inactive) | 112% (inactive) |  |  | 
12 | O=C1C(=O)c2ccccc2C(O)=C1CC=C(Cl)Cl | 89.2% (inactive) and 77.8% (inactive) | 75.8% (inactive) | 68.8% (inactive) and 66.9% (inactive) | 55% (inactive) and 47.8% (inactive) | 75.8% (inactive) and 69.5% (inactive) | 52.6% (inactive) and 65% (inactive) | 39.4% (inactive) and 30.8% (inactive) | 81% (inactive) and 82.9% (inactive) | 44% (inactive) and 39.3% (inactive) |  |  | 
13 | O=[N+]([O-])c1cccc2ccc(N/N=C/c3ccccc3O)nc12 | 149% (inactive) and 75% (inactive) | 78.8% (inactive) and 82.1% (inactive) | 96.4% (inactive) and 98.5% (inactive) | 26.6% (inactive) and 64.3% (inactive) | 150% (inactive) and 120% (inactive) | 68.4% (inactive) and 103% (inactive) | 80.3% (inactive) | 92.8% (inactive) and 95% (inactive) | 3.42% (active) and 86.9% (inactive) |  |  | 16.6% (inactive) and 57% (inactive)
14 | Oc1cccnc1CN1CCOCC1 | 97.5% (inactive) and 132% (inactive) | 105% (inactive) and 91.9% (inactive) | 104% (inactive) and 95.6% (inactive) | 78.4% (inactive) and 88.4% (inactive) | 110% (inactive) and 109% (inactive) | 106% (inactive) and 97.3% (inactive) | 105% (inactive) and 89.2% (inactive) | 112% (inactive) | 103% (inactive) and 88.7% (inactive) |  |  | 99.1% (inactive) and 107% (inactive)
15 | COc1ccc2nccc(Cl)c2c1 | 97.4% (inactive) | 101% (inactive) | 98.7% (inactive) | 91.5% (inactive) | 103% (inactive) | 106% (inactive) | 97.3% (inactive) | 95.1% (inactive) | 109% (inactive) |  |  | 
16 | N#CC(=S)Nc1ccc(Cl)c(Cl)c1 | -26.4% (active) | 10.9% (inactive) | -7.92% (active) | -1.39% (active) |  | 0.0372% (active) | -6.76% (active) | -12% (active) | 28.4% (inactive) | 17.5% (inactive) | 8.11% (active) and -69.1% (active) | 
17 | COC(=O)CCOc1ccccc1 | 84% (inactive) | 96.6% (inactive) | 110% (inactive) | 86.8% (inactive) | 108% (inactive) | 91.8% (inactive) | 86.3% (inactive) | 83.9% (inactive) | 95.2% (inactive) |  |  | 
18 | CCCCC/C(C)=N\NC(N)=S | 103% (inactive) | 55.4% (inactive) | 84.4% (inactive) | 61.8% (inactive) | 100% (inactive) | 92.6% (inactive) | 95.2% (inactive) | 84.7% (inactive) |  |  |  | 
19 | Nc1ccc(Cl)c(S(=O)(=O)O)c1 | 88.2% (inactive) | 106% (inactive) | 96.6% (inactive) | 77.9% (inactive) | 98.5% (inactive) | 97.2% (inactive) | 95.2% (inactive) | 84% (inactive) | 106% (inactive) |  |  | 
20 | Cc1c(O)nc(N)[nH]c1=O | 123% (inactive) | 106% (inactive) | 109% (inactive) | 82.9% (inactive) | 126% (inactive) | 108% (inactive) | 110% (inactive) | 109% (inactive) | 90.1% (inactive) |  |  | 
21 | O=C1C=CC[C@H](/C=C/c2ccccc2)O1 | -21.8% (active) and -43.1% (active) | 54.5% (inactive) and 56.3% (inactive) | 55.6% (inactive) and 9.16% (active) | 38.8% (inactive) and 41% (inactive) | 41.7% (inactive) and 22.3% (inactive) | 33.4% (inactive) and -36.3% (active) | 11.4% (inactive) and 2.9% (active) | -18.3% (active) and -10.1% (active) | 12.5% (inactive) and -3.54% (active) |  |  | 3.44% (active) and -22.1% (active)
22 | CCOC(=O)c1ccc(N2C(=O)C(Cl)(c3ccccc3)C2c2ccco2)cc1 (stereo unspecified) | 98.7% (inactive) | 61.2% (inactive) | 95% (inactive) | 70.8% (inactive) | 106% (inactive) | 91.9% (inactive) | 71.7% (inactive) | 88.8% (inactive) | 62.3% (inactive) |  |  | 
23 | Nc1ccc2ccc(NS(=O)(=O)N3CCCCC3)cc2c1 | 85.4% (inactive) | 61.7% (inactive) | 43.2% (inactive) | 64.8% (inactive) | 47.1% (inactive) | 56.7% (inactive) | 43.4% (inactive) | 29.3% (inactive) | 18.3% (inactive) |  |  | 
